# Assay results: the supplement of paper PMC10981050
# Values joined by “and” are separate entries in the source; they are usually repeats but may differ in a detail not shown here. Equal values may be shown once. Where a name gives a salt, the structure may show the parent alone.
# What was measured:
# Experiment in all cases: cell viability relative to vehicle control; higher = less cytotoxic
# Conditions in all cases: 10 µM
# K562 = system: K562
# In short: (§1)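 Each screen used CRISPR-edited mutant and wild-type clones from four leukaemia lines. Compounds were acoustically dispensed at a single 10 µM dose, and CellTiter-Glo luminescence was read after 48 h with the supernatant first removed. Viability was analysed in Genedata Screener and given as percent of the on-plate vehicle control.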
# MARIMO = system: MARIMO
# In short: as §1
# MOLM14 = system: MOLM14
# In short: as §1
# OCI-AML2 = system: OCI-AML2
# In short: as §1
Structure (SMILES),cell viability (K562; SRSF2 genotype: SRSF2 P95H/wt),cell viability (K562; SRSF2 genotype: SRSF2 wt/wt),cell viability (MARIMO; SRSF2 genotype: SRSF2 P95H/wt),cell viability (MARIMO; SRSF2 genotype: SRSF2 wt/wt),cell viability (MOLM14; SRSF2 genotype: SRSF2 P95H/wt),cell viability (MOLM14; SRSF2 genotype: SRSF2 wt/wt),cell viability (OCI-AML2; SRSF2 genotype: P95H/wt),cell viability (OCI-AML2; SRSF2 genotype: wt/wt)
CCN(CC)c1ccc(C=NNC(=O)c2ccc(O)cc2)cc1,46.8% and 47.9%,51.9%,53.8%,52.2%,56.2%,49.9%,70.1%,69.3%
O=C(/C=C\n1cnc(-c2cc(C(F)(F)F)cc(C(F)(F)F)c2)n1)NNc1ccccn1 [Verdinexor (KPT-335)],11.8% and 21.6%,14.7%,24.4%,22.1%,2.16%,1.01%,4.7%,9.56%
CC(C)(Oc1ccc(Cl)cc1)C(=O)OCCOC(=O)c1cccnc1 [Etofibrate],96% and 91.7%,95.4%,93.2%,100%,94.7%,101%,83.5%,77.5%
C[C@]12C=CC(=O)C=C1CC[C@@H]1[C@@H]2C(=O)C[C@@]2(C)[C@H]1CC[C@]2(O)C(=O)CO [Prednisone (Adasone)],102% and 107%,95.5%,104%,101%,108%,107%,106%,110%
COc1ccc2cc([C@H](C)C(=O)O)ccc2c1 [Naproxen Sodium],99.4% and 104%,96.2%,101%,97.2%,98.6%,102%,105%,98.7%
CO/N=C(\C(=O)N[C@@H]1C(=O)N2C(C(=O)OCOC(=O)C(C)(C)C)=C(/C=C\c3scnc3C)CS[C@H]12)c1csc(N)n1 [Cefditoren pivoxil],103% and 99.7%,101%,104%,111%,94.5%,103%,102%,111%
C[N+]1(C)[C@@H]2C[C@@H](OC(=O)C(O)(c3cccs3)c3cccs3)C[C@H]1[C@@H]1O[C@@H]12 [Tiotropium Bromide hydrate],106% and 108%,98.9%,102%,107%,105%,104%,98.9%,104%
CCCOc1ccc(CCc2nc3cc(-c4c(C)noc4C)ccc3n2CCN2CCOCC2)cc1,81.1% and 91%,84.9%,80.3%,76.7%,60.3%,65%,59.1%,73.5%
NC12CC3CC(CC(C3)C1)C2 [Amantadine hydrochloride (Symmetrel)],99.7% and 116%,107%,107%,103%,106%,112%,111%,100%
O=c1c(-n2ccnn2)c[nH]n1-c1cc(N2CCOCC2)ncn1 [Molidustat(BAY 85-3934)],96.1% and 100%,90.2%,81.8%,98.1%,87.9%,93.6%,85.2%,87.9%
Nc1ccccc1NC(=O)c1cnccn1,91.8% and 96%,82.8%,76.7%,90.7%,75.5%,73.9%,81.3%,88.3%
COc1cccc(Nc2c(C(N)=O)cnc3c(C)cc(S(=O)(=O)c4cccc(C(=O)N(C)C)c4)cc23)c1,109% and 106%,108%,93.5%,101%,108%,103%,111%,98.2%
Cn1cc(-c2ccc3ncc(Cc4ccc5ncccc5c4)n3n2)cn1,108% and 96.6%,98%,102%,101%,87.7%,101%,72.5%,79.3%
COc1cc(O)c(C(=O)Nc2nc(C(=O)NCCN(C(C)C)C(C)C)cs2)cc1OC [Acotiamide],101% and 97.3%,107%,98%,108%,97.5%,106%,94.1%,101%
Nc1nc(F)nc2c1ncn2[C@@H]1O[C@H](CO)[C@@H](O)[C@@H]1O [Fludarabine (Fludara)],102% and 107%,100%,64.5%,77.6%,65.7%,82.8%,4.58%,5.52%
COc1cc2c(Oc3ccc4[nH]c(C)cc4c3F)ccnc2cc1OCC1(N)CC1 [Anlotinib (AL3818) dihydrochloride],19.7% and 32.9%,24.9%,5.61%,5.93%,9.28%,3.53%,17.5%,17.3%
Nc1cccc(-c2cc3c(Oc4cccc(O)c4)ncnc3[nH]2)c1,28.4% and 39.8%,27.7%,84.4%,94.5%,37.8%,35.5%,53.4%,53.3%
Clc1ccc(COC(Cn2ccnc2)c2ccc(Cl)cc2Cl)c(Cl)c1 (configuration not stated) [Miconazole (Monistat)],65.6% and 81%,62.2%,61.1%,73%,67.2%,54.8%,65.5%,54.4%
CNC[C@H](O)[C@@H](O)[C@H](O)[C@H](O)CO.CNC[C@H](O)[C@@H](O)[C@H](O)[C@H](O)CO.O=C([O-])CN(CCN(CC(=O)[O-])CC(=O)O)CCN(CC(=O)[O-])CC(=O)O.[Gd+3] [Gadopentetate Dimeglumine],96.2% and 95.2%,101%,94.1%,98.4%,99.2%,98%,98.2%,97.7%
Cc1ccc(NC(=O)c2ccc(CN3CCN(C)CC3)cc2)cc1Nc1nccc(-c2cccnc2)n1 [Imatinib Mesylate (STI571)],11.9% and 25.7%,16.7%,103%,104%,80.7%,94%,82.3%,78%

Structure (SMILES),cell viability (K562; SRSF2 genotype: SRSF2 P95H/wt),cell viability (K562; SRSF2 genotype: SRSF2 wt/wt),cell viability (MARIMO; SRSF2 genotype: SRSF2 P95H/wt),cell viability (MARIMO; SRSF2 genotype: SRSF2 wt/wt),cell viability (MOLM14; SRSF2 genotype: SRSF2 P95H/wt),cell viability (MOLM14; SRSF2 genotype: SRSF2 wt/wt),cell viability (OCI-AML2; SRSF2 genotype: P95H/wt),cell viability (OCI-AML2; SRSF2 genotype: wt/wt)
CC(=NNC(=S)N1CCC1)c1ccccn1,20.3% and 23%,23.7%,7.26%,11.4%,1.22%,0.64%,11%,9.98%
C/C1=C\CC[C@]23O[C@H]2[C@@H](OC3=O)c2c(C)coc2C1 [Linderane],109% and 104%,112%,104%,99.6%,117%,108%,103%,101%
C=C1[C@H](CO)[C@@H](O)C[C@@H]1n1cnc2c(=O)[nH]c(N)nc21 [Entecavir hydrate],106% and 109%,106%,101%,96.7%,94.7%,106%,87.7%,94.7%
CC[C@H](c1ccc(O)cc1)[C@@H](CC)c1ccc(O)cc1 [Hexestrol (Bibenzyl)],96.8% and 102%,96.9%,94.6%,101%,99.7%,103%,100%,91.9%
OCCc1ccc(O)c(O)c1 [Hydroxytyrosol],94.8% and 103%,98.2%,90.5%,103%,97.5%,104%,105%,106%
CC(C(=O)O)c1cccc(Oc2ccccc2)c1 (configuration not stated) [Fenoprofen calcium],90.9% and 83.7%,86.4%,88.2%,92.5%,89.5%,90.7%,84.1%,87.5%
CC(C)(C)[N+]([O-])=Cc1ccc(S(=O)(=O)O)cc1S(=O)(=O)O [NXY-059 (Disufenton sodium)],111% and 102%,109%,109%,110%,104%,108%,102%,104%
CNc1nc(Nc2cn(C(C)(C)C#N)nc2C)ncc1C(F)(F)F,101% and 102%,103%,101%,108%,98.8%,101%,102%,105%
C[C@]12CC[C@@H]3c4ccc(O)cc4CC[C@H]3[C@@H]1CCC2=O [Estrone],100% and 92.7%,103%,94.5%,96.6%,101%,99.1%,101%,113%
COC(=O)N[C@H](C(=O)N1CCC[C@H]1c1nc(-c2ccc3c(c2)O[C@@H](c2ccccc2)n2c-3cc3cc(-c4c[nH]c([C@@H]5CCCN5C(=O)[C@@H](NC(=O)OC)C(C)C)n4)ccc32)c[nH]1)C(C)C [Elbasvir],87.7% and 92%,86.9%,68.6%,77.3%,81.9%,87.8%,91%,88%
CCOC(=O)c1ccc(N2NC(=O)C(=Cc3ccc([N+](=O)[O-])o3)C2=O)cc1,95.6% and 99.7%,96%,95.8%,90.9%,90.8%,94.9%,102%,107%
O=C1C(c2[nH]c3ccccc3c2O)=Nc2ccccc21 [Indigo],105% and 106%,94.6%,100%,108%,93%,99.8%,90%,106%
COC(=O)[C@H](O)[C@@H](NC(=O)c1ccccc1)c1ccccc1,108% and 104%,107%,108%,103%,98.1%,106%,104%,110%
CN(C)CCCC1(c2ccc(F)cc2)OCc2cc(C#N)ccc21 (configuration not stated) [Citalopram HBr],98.3% and 92.9%,92.5%,94.2%,108%,91.5%,101%,90.8%,97.9%
COc1ccc(N2C(=O)/C(=C\c3ccc([N+](=O)[O-])s3)SC2=S)cc1,,66.2%,71.8%,52.8%,36.7%,58.2%,0.66%,5.17%
C[C@@]1(C(=O)Nc2ccc(F)nc2)CCCN1c1nc(Nc2cc(C3CC3)n[nH]2)c2cccn2n1,61.4% and 72.2%,63.7%,38.7%,33.2%,7.43%,9.62%,7.63%,19.3%
CNC(=O)c1ccccc1Oc1nc(Nc2cc(OC)c(OC)c(OC)c2)ncc1Br,,90.6%,52.5%,55.3%,8.58%,5.16%,11.6%,19%
COc1ccc2[nH]cc(/C=C3\C(=O)Nc4ccc(NC(=O)CCN5CCCCC5)cc43)c2c1,7.59% and 11%,8.26%,37.9%,33.6%,0.75%,0.77%,0.4%,0.72%
O=C(NCCN1CCOCC1)c1ccc(Cl)cc1,97.6% and 103%,106%,101%,98.8%,97.6%,105%,105%,93.8%
Cc1cnc(-c2cnc(NCCNc3ccc(C#N)cn3)nc2-c2ccc(Cl)cc2Cl)[nH]1,,63.6% and 69.4%,96.3% and 94.4%,119% and 126%,87.2% and 98.8%,103% and 110%,95.8% and 99.6%,124% and 133%
